Reference: the supplement of paper PMC10849652
Targets with a hit are over-represented here; the source holds about 7,900 in all. About 0.6% of all pairs of compound and target were hits. Values without a mark were called inactive.

Legend:
Experiment in all cases: log2 fold change, soluble protein after heating vs DMSO (PISA); higher = thermal stabilisation; K562 cells, 10 uM, 30 min; active = over 0.2 and 3.5 SD of the protein, either way, in both replicates (recomputed)
IRAK-1-4 Inhibitor I = compound: C1COCCN1CCN2C3=CC=CC=C3N=C2NC(=O)C4=CC(=CC=C4)[N+](=O)[O-] [IRAK-1-4 Inhibitor I]
Outline: (§1)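 Aliquots of K562 cells (2×10^6 cells/mL) treated with 10 μM compound for 30 min were heated for 3 min over 48°C-58°C. After pooling and extraction in PBS with 0.5% NP-40 at 4°C, soluble protein from a 21,000xg, 90 min spin was quantified by TMTpro 16plex LC-MS/MS with channel sums equalised. Thermal stability is expressed against control samples, from duplicates, as a log2 fold change.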

ibrutinib = compound: C=CC(=O)N1CCC[C@@H](n2nc(-c3ccc(Oc4ccccc4)cc3)c3c(N)ncnc32)C1 [ibrutinib]
Outline: as §1

[1] = compound: CC(=O)c1cnc2ccc(-c3cc(Cl)c(O)c(Cl)c3)nc2c1N[C@H]1CC[C@H](CN(C)C)CC1
Outline: as §1

ralimetinib = compound: CC(C)(C)Cn1c(N)nc2ccc(-c3[nH]c(C(C)(C)C)nc3-c3ccc(F)cc3)nc21 [ralimetinib]
Outline: as §1

[2] = compound: CC(C)(O)CC(=O)NCCn1ccc2ncnc(Nc3ccc(Oc4cccc(C(F)(F)F)c4)c(Cl)c3)c21
Outline: as §1

[3] = compound: CC(C)C1=C2N=C(C=C(N2N=C1)NCC3=CC=CC=C3)NCCCCCCN
Outline: as §1

[4] = compound: CC(C)C[C@@H](C=O)NC(=O)[C@H](CC(C)C)NC(=O)[C@H](CC(C)C)NC(=O)OCc1ccccc1
Outline: as §1

pinometostat = compound: CC(C)N(C[C@H]1O[C@@H](n2cnc3c(N)ncnc32)[C@H](O)[C@@H]1O)[C@H]1C[C@@H](CCc2nc3cc(C(C)(C)C)ccc3[nH]2)C1 [pinometostat]
Outline: as §1

[5] = compound: CC1=C(C(CC(=O)N1)C2=CC=C(C=C2)C(F)(F)F)C(=O)NC3=C(C=C4C(=C3)C=NN4)F
Outline: as §1

[6] = compound: CC1=C(C2=C(C=C1)C(=O)C3=CC=CC=C3N2CCCN)C
Outline: as §1

[7] = compound: CC1=C(C=C(C=C1)NC(=O)C2=CC(=CC=C2)C(C)(C)C#N)NC3=CC4=C(C=C3)N=CN(C4=O)C
Outline: as §1

[8] = compound: CC1=C(C=C(C=C1)NC(=O)C2=CC(=CC=C2)N(C)C)NC(=O)C3=CC=C(C=C3)O
Outline: as §1

[9] = compound: CC1=CC=C(C=C1)SC2=C3C=C(SC3=CN=C2)C(=O)N
Outline: as §1

[10] = compound: CC1=NC(=CC=C1)C2=C(N=C(N2)C(C)(C)C)C3=CC4=NC=CN=C4C=C3
Outline: as §1

Nexturastat A = compound: CCCCN(Cc1ccc(C(=O)NO)cc1)C(=O)Nc1ccccc1 [Nexturastat A]
Outline: as §1

vemurafenib = compound: CCCS(=O)(=O)Nc1ccc(F)c(C(=O)c2c[nH]c3ncc(-c4ccc(Cl)cc4)cc23)c1F [vemurafenib]
Outline: as §1

[11] = compound: CCCS(=O)(=O)Nc1ccc(F)c(C(=O)c2c[nH]c3ncc(Cl)cc23)c1F
Outline: as §1

[12] = compound: CCCc1cc(C)[nH]c(=O)c1CNC(=O)c1cc(-c2ccnc(N3CCN(C)CC3)c2)cc2c1cnn2C(C)C
Outline: as §1

givinostat = compound: CCN(CC)Cc1ccc2cc(COC(=O)Nc3ccc(C(=O)NO)cc3)ccc2c1 [givinostat]
Outline: as §1

barasertib = compound: CCN(CCCOc1ccc2c(Nc3cc(CC(=O)Nc4cccc(F)c4)[nH]n3)ncnc2c1)CCOP(=O)(O)O [barasertib]
Outline: as §1

Chain of UniProt Q86SZ2 (Q86SZ2 whole entry, looked up): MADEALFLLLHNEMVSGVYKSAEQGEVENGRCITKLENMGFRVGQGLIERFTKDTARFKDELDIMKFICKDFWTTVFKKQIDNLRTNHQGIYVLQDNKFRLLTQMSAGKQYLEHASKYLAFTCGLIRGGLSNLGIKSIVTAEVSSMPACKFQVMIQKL
Chain of UniProt Q6ZXV5 (Q6ZXV5 whole entry, looked up): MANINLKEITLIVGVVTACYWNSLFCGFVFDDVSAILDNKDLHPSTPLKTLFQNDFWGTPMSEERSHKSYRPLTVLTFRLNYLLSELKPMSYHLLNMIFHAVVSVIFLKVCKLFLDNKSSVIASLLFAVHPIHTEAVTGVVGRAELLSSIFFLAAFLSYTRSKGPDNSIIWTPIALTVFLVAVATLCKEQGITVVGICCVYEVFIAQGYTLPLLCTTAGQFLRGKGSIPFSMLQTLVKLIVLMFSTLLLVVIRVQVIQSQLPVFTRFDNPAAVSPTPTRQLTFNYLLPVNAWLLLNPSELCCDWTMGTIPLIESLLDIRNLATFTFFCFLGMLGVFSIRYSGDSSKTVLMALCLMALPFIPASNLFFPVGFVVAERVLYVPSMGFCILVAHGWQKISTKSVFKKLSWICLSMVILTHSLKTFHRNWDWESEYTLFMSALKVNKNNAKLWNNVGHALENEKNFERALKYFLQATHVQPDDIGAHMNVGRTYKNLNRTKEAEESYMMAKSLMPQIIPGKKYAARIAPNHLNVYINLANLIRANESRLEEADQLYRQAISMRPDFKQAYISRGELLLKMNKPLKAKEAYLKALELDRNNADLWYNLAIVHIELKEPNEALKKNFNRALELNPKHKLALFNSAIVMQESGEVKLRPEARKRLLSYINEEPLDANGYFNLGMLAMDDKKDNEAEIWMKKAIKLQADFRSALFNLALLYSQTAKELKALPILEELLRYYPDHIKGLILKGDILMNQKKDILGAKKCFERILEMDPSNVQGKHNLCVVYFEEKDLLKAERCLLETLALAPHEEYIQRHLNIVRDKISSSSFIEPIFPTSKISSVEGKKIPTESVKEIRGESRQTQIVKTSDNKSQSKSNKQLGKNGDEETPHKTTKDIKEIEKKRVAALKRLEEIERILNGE
Chain of UniProt Q641Q2 (Q641Q2 whole entry, looked up): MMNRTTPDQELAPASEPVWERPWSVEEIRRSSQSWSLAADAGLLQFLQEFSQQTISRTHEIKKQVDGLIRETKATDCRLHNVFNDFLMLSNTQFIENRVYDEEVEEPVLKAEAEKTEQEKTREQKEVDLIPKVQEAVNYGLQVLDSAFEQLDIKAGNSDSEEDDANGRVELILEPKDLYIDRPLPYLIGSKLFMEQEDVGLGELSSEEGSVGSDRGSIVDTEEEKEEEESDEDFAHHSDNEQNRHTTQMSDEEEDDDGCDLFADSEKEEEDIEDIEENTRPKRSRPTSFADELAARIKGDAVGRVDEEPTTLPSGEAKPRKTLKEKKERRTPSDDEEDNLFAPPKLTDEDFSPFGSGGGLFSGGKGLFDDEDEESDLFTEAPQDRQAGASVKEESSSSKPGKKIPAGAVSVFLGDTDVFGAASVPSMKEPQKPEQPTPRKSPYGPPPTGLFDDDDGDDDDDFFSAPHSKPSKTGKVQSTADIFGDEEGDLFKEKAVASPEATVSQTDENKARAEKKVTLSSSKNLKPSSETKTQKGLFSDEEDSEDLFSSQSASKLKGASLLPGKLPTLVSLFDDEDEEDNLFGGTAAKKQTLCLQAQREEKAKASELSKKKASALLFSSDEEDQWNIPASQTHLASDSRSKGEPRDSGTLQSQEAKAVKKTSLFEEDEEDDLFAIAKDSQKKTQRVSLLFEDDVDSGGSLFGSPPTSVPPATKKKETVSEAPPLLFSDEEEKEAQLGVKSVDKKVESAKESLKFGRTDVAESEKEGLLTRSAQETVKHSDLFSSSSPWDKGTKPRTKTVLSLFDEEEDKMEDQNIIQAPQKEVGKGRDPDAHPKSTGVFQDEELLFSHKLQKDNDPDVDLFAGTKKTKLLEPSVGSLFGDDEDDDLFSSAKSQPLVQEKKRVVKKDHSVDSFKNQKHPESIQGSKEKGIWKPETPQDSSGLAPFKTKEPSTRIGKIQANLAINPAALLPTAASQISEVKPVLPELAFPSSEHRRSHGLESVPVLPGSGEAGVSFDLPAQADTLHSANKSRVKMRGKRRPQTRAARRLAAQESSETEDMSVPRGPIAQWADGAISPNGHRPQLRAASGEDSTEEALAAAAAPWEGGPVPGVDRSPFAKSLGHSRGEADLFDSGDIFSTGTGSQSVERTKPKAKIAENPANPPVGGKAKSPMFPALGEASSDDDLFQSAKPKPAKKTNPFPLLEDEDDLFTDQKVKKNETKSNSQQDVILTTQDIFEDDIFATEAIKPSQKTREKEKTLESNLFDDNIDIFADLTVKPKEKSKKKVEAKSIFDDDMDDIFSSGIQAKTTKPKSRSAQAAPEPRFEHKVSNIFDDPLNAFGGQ
Chain of UniProt Q9UK41 (Q9UK41 whole entry, looked up): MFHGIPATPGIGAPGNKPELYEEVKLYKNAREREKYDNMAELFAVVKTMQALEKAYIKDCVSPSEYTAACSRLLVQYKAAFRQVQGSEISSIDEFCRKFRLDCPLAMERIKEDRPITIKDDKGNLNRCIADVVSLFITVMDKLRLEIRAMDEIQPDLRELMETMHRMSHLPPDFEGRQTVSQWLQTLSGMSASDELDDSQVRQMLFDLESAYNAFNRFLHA
Chain of UniProt Q96AJ9 (Q96AJ9 whole entry, looked up): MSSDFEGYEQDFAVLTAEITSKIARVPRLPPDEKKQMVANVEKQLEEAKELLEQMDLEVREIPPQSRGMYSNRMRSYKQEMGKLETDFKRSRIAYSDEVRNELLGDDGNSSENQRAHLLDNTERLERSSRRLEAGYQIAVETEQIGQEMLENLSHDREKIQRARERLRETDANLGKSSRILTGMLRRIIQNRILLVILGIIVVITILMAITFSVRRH
Chain of UniProt O95379 (O95379 whole entry, looked up): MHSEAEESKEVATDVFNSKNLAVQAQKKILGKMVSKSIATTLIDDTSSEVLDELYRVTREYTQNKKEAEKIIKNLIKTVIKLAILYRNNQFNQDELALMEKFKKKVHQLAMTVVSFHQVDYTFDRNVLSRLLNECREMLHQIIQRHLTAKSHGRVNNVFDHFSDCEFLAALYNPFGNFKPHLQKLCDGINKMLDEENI
Chain of UniProt Q16881 (Q16881 whole entry, looked up): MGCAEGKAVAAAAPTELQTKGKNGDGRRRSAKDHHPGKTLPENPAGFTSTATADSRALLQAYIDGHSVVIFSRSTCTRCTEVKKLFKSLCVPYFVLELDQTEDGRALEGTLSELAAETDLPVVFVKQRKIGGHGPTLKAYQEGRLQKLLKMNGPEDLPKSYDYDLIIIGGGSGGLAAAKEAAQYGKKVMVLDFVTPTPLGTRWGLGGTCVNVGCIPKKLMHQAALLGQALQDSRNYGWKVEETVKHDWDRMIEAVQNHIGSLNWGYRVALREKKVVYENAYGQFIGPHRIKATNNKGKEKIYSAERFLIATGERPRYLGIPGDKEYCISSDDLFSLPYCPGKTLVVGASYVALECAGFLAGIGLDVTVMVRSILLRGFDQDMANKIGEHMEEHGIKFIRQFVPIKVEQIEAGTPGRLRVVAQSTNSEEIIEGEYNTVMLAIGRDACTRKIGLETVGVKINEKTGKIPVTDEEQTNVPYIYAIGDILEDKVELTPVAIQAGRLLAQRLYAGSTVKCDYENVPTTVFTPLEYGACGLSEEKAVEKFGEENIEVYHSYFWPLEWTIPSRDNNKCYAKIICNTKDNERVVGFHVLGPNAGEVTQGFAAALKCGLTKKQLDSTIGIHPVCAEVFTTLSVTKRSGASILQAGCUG

Target | log2 fold change (IRAK-1-4 Inhibitor I) | log2 fold change (ibrutinib) | log2 fold change [1] | log2 fold change (ralimetinib) | log2 fold change [2] | log2 fold change [3] | log2 fold change [4] | log2 fold change (pinometostat) | log2 fold change [5] | log2 fold change [6] | log2 fold change [7] | log2 fold change [8] | log2 fold change [9] | log2 fold change [10] | log2 fold change (Nexturastat A) | log2 fold change (vemurafenib) | log2 fold change [11] | log2 fold change [12] | log2 fold change (givinostat) | log2 fold change (barasertib)
TMEM189-UBE2V1 (UniProt I3L0A0) | 0.048 | 0.022 | -0.022 | 0.006 | -0.024 | 0.031 | -0.028 | -0.046 | 0.03 | 0.037 | -0.067 | 0.017 | 0.006 | -0.003 | -0.042 | -0.005 | -0.056 | -0.182 | 0.024 | -0.054
TMTC3 (UniProt Q6ZXV5) | 0.007 | -0.033 | -0.007 | 0 | 0.022 | -0.218 | 0.028 | -0.019 | -0.008 | 0.018 | -0.05 | -0.009 | 0.019 | 0.007 | 0.067 | -0.052 | 0.013 | -0.013 | -0.032 | 0.032
VTI1A (UniProt Q96AJ9) | 0.095 | 0.012 | -0.009 | -0.111 | 0.019 | 0.005 | 0.028 | -0.016 | 0.028 | -0.01 | -0.039 | 0.015 | 0.011 | 0.095 | -0.023 | -0.014 | -0.035 | 0.052 | -0.013 | -0.009
WASHC2A (UniProt Q641Q2) | -0.002 | -0.013 | 0.054 | 0.013 | 0.047 | -0.266 (active) | 0.025 | 0.033 | -0.004 | -0.044 | -0.053 | -0.012 | -0.039 | -0.014 | 0.004 | -0.041 | -0.005 | 0.085 | 0.004 | 0.032
VPS28 (UniProt Q9UK41) | -0.052 | 0.058 | -0.018 | -0.051 | -0.13 | -0.189 | 0.027 | 0.059 | 0.075 | 0.04 | 0.029 | -0.044 | 0.055 | 0.004 | -0.018 | 0.041 | -0.008 | -0.074 | -0.024 | 0.061
TNFAIP8 isoform 4 (UniProt O95379) | -0.018 | -0.036 | -0.036 | 0 | -0.037 | -0.075 | -0.047 | -0.065 | -0.001 | -0.037 | -0.019 | -0.013 | -0.021 | 0.051 | -0.102 | 0.014 | -0.102 | -0.052 | 0.003 | 0.065
TRAPPC6B (UniProt Q86SZ2) | -0.022 | 0.032 | -0.001 | -0.015 | -0.138 | 0.032 | 0.032 | -0.036 | 0.004 | 0.004 | 0.022 | -0.01 | 0.049 | 0.07 | -0.097 | 0.009 | 0.02 | -0.063 | -0.02 | 0.008
TXNRD1 (UniProt Q16881) | 0.064 | -0.035 | -0.062 | -0.088 | -0.049 | -0.013 | -0.03 | -0.042 | -0.011 | 0.077 | 0.032 | 0.006 | 0.021 | 0.039 | -0.051 | 0.024 | 0.007 | -0.035 | 0.011 | 0.024
